Data: the supplement of paper PMC3334620
Whole data set: some 33,000 sequences, median “E-score (-0.5 to 0.5)” near -0.0059, cut for the highest 2% near 0.26. The sample holds the highest values, similar sequences and a random draw of the others, so the mix is not that of the screen.

target: T1, Cin5 (UniProt P40917); assay: PBM E-score (8-mer binding enrichment) (E-score (-0.5 to 0.5)); higher = stronger / more preferred TF binding; conditions: protein concentration: 100 nM; construct: GST-full length
T1 sequence: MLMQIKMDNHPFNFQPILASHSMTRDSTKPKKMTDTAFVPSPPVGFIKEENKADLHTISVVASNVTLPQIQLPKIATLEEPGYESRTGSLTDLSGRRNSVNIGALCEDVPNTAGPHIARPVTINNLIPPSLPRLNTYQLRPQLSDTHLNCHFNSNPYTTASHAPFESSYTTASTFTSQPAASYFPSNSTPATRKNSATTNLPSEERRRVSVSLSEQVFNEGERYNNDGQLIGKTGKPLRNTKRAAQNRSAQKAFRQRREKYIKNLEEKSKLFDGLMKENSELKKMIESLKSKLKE
Summary of the method: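 Bound GST-tagged yeast transcription factors, applied at about 100-200 nM to double-stranded universal all-10-mer Agilent arrays, were detected with fluorescent anti-GST. Scans were normalised with masliner. A modified Wilcoxon-Mann-Whitney statistic, the E-score, was assigned to each ungapped eight-base word pooled with its reverse complement by the Universal PBM Analysis Suite.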

Sequence	PBM E-score
ATTAACAA	0.274
CCGCCTAA	-0.0943
AGGTATTG	0.126
ACATAATC	0.445
AATTAGTG	0.188
GATTTCGC	0.262
AGTAGATC	-0.0135
GCCTGATA	-0.0274
ATAATTTG	0.208
CAAGGGTG	-0.166
ATCCGGCA	0.0463
ACCCCGAT	0.155
ATCTTTAA	0.0357
TCCATTCA	0.0889
GCATAAGC	0.276
CGGCTTAG	-0.0489
ATAATAAA	0.24
ATATATAA	0.335
AAATTACA	0.248
AAGGGAGT	-0.285
ATATTGTA	0.151
CAAGTCCG	-0.109
GGACCAAC	-0.134
GGCTGCAA	-0.0216
GTCCGTTA	0.12

Sequence	PBM E-score
CCGCGCGA	0.186
GAATCCTA	0.0175
ATAAATAT	0.226
AGGCTTAC	0.258
CCGTAATA	0.203
ATTATTGA	0.111
GGCCCAAC	-0.0745
AGAGCCTG	-0.163
CCACGGAC	-0.237
CGCATGAA	0.116
CTCGCAAA	-0.0438
AGGGGGGC	-0.479
GGGTCCAA	-0.0685
TAACCAAA	0.175
AAACGCTG	-0.139
TCGGCAGA	-0.0269
GGCGGCAA	-0.184
AACGCGAA	0.281
CGAGCATC	0.0462
ACCCATTG	-0.0482
CTGATTTA	0.0451
GCACCACA	-0.122
AACCCGAC	0.0291
CTGATCGC	0.0487
ATGTACAT	0.205

Sequence	PBM E-score
CCATAAAC	-0.114
CTTATCAC	0.0488
AAGATTAC	0.255
AATTTAGG	0.168
ATTAATTA	0.259
GATAAGCC	0.0299
GGGAGCCC	-0.419
GTCGCGAA	-0.0343
TCTATTAA	0.109
CAAGTCTA	-0.202
CGTAGATA	0.0684
AGCTTACC	0.226
ATGCTTGG	-0.0358
ACTCCTAA	0.00319
GTTATTAA	0.214
TAAAATTA	0.178
GAGCGAGA	0.166
CCCAGTTC	0.175
ATTTTATA	0.272
CTGCAGTC	-0.165
CACTGAGG	-0.0826
ACTAAGAT	0.2
ATGATGTA	0.305
ATGGCAAT	0.113
CCGCCCCA	0.109

Sequence	PBM E-score
ATAAGAAT	0.224
CTAAGCAA	0.076
AGACGTCA	-0.00622
CAAATGAA	-0.0217
AAATAATC	0.17
AAGACAAG	-0.0281
AGATTCTC	0.0336
CGATTACG	0.389
AGCTTCGG	-0.187
GAGAACAA	0.269
ATTGCTTA	0.259
AATAATGT	0.273
CTATACTA	0.198
TGCTTAAA	0.102
CCTGCGTA	-0.115
CTGTCTAA	-0.0712
CGGTAATA	0.181
AAGAGAAT	0.261
TTAGATAA	0.32
ATATATAC	0.316
CAATATCC	0.116
ACAGTAGG	-0.00703
AATATGAC	0.163
CCTCGCCC	0.0221
GGGTAATA	0.122

Sequence	PBM E-score
GGGTTGAA	-0.0789
CTGGGACC	-0.316
CGGAACAC	0.177
TAATACGA	0.12
GAAGAATC	0.00251
CGAGATAA	0.255
CCTTACGA	-0.114
AGGATAGC	-0.064
ACCTACGT	0.0549
ATTAACTA	0.272
AATGGCTA	0.274
GATATTCC	0.0678
TATAAGCA	0.256
ACCCTCAT	-0.136
CACTATCG	0.0597
CGATTACA	0.177
CCCATCGC	0.0166
ATACAATA	0.278
CGAAGATA	0.266
ACTTACAC	-0.04
AGATGATC	0.119
GTTGCGTA	0.068
CTATACAA	0.00862
ACAATTTC	0.139
TTACTAAA	0.266

Sequence	PBM E-score
GAGCGGAC	-0.251
AATTACGG	0.141
ATAATCCA	0.225
CGCCTCTC	-0.34
ATGATTCG	0.053
AATCATAC	0.206
ATCTATTA	0.321
AGAAGCTG	-0.049
GGGACATA	0.0818
AGATTGAA	0.0552
AGTAATCA	0.312
GAAATGAA	0.275
AACTGGGA	-0.0428
CAGCTATC	-0.0573
CCAGTCCG	-0.296
GCACGTAA	-0.00694
ACATAAGC	0.437
CCGGGACG	-0.162
ACTATTCG	0.224
ATTGAATC	-0.0743
CCCCCCTC	-0.465
AACATACT	0.0533
AAATGATT	0.294
ATGATAAA	0.188
CTATATGC	0.212

Sequence	PBM E-score
CGGAAATA	0.33
GTAGATAA	0.28
ATACGAAA	0.265
CTTAGCTC	-0.106
AATATATG	0.248
GAAATCAA	0.167
AATGGTAA	0.233
AAACATAT	0.269
TTCCGGAA	0.248
ACTAAACA	0.258
ACAGGGAT	0.0409
GAATGAGA	0.115
ATGACGTA	0.338
ATAACATC	0.189
GGTCCTAA	-0.143
CAACACTC	0.105
GGGGTGTA	-0.208
ATATATTA	0.272
ACGCATAA	0.0967
CGGGTGTC	-0.00474
AGCTGATG	0.14
CTATTAAG	-0.041
AATCCGGA	0.234
ACGTCTCA	0.124
GGGACACC	-0.238

Sequence	PBM E-score
GAAAGAAC	-0.0462
ATTACGCA	0.25
GATATACA	0.138
AACTTTAT	0.123
ACTACTAA	0.177
AAACAATT	0.154
CAAACTAC	0.0495
ATCCGACG	0.0285
TATGGCCA	0.0804
AATACTGT	0.258
CGGGCCTA	-0.236
GGTTCCCA	-0.0888
ATCATTTC	0.264
GAAATCAC	0.149
ATATTAAA	0.35
AGGCCAGA	-0.0898
GGAACCCA	-0.0933
ATTGTTTG	0.168
TGCTGCCA	-0.0641
CCGGTAGG	-0.163
CATGCACA	0.156
AATTCACA	0.258
GCTGATTA	0.279
CTATTTTC	0.0963
ATTACGAG	0.299

Sequence	PBM E-score
ACTATGTC	-0.0438
GTGGAATA	0.193
GGGTCACC	-0.297
CCACTAAC	0.0063
GACGCATC	0.00795
ATCATATG	0.169
CTTAAGAA	0.0235
CAATTATC	0.277
GTACTAAA	0.0965
ATTATTTC	0.3
AATATGAG	0.0321
AGACACCA	-0.0438
GTAGCTTA	0.279
ATCCTTCC	-0.2
CTAAGAAA	-0.0357
GAGTATAA	0.181
GAGCTCCA	-0.092
ATATACAA	0.266
TACTGAAA	0.267
TCCTCGAA	0.043
AGGAAAAG	0.0753
CGCCAAGC	-0.235
CCGTTACG	0.0353
CAACCCGG	-0.222
TAAGCGAA	0.275

Sequence	PBM E-score
ATATCGCC	0.0352
ATGCGCAC	0.0881
CTCTTATC	0.192
AAAGTGAA	0.258
ACCATCGG	-0.108
ATAATCAG	0.285
AACATTAG	-0.0325
GAGTATCA	-0.0396
CCTATTAA	0.111
GTTAGATA	0.113
CGGAACGA	0.287
TAACATAA	0.317
CCACGTAA	0.165
CCGCTTAG	-0.0568
ACAACCGT	-0.172
AGTATCAC	0.0484
AAGGTGAA	-0.0511
CCTGCAGC	-0.0691
AAACATAA	0.199
ATTTCTCA	0.0803
AATAAGCG	0.109
ACCTCATC	0.0947
AACGTAAA	0.21
AATATTAC	0.294
CCTCACAG	0.0094

Sequence	PBM E-score
CAATATTC	0.102
GATCCCAA	-0.0221
CAGTATAA	0.284
CCGGCTTC	0.0218
CAATACAA	0.308
AAAGATGA	0.00284
CAGCGTAA	0.0543
ACGCAGTA	-0.15
AAATGATG	0.207
CGGGGAAG	-0.0981
CTTTGATA	0.116
AATACAAC	0.236
ATTATCCA	0.122
CAGTATGC	0.0107
GAACAAAA	0.278
AGGCTGAC	0.0576
CAGTTGCA	-0.123
GCTTACAA	0.248
ACATAACC	0.235
ACACATAG	-0.0306
ACTTAATC	0.133
ATCGGAAT	0.151
CAGAACGA	0.0474
AGACTCCG	-0.121
CCGTCATC	-0.075

Sequence	PBM E-score
AAGCAATC	0.165
GAGCTTAC	0.191
GGGCTAGA	-0.149
ACGTTTCG	-0.0249
TCGTGGAA	0.263
AGGTATAT	0.193
AACAGACA	0.32
CATATTTA	0.157
GAACTCAC	-0.014
TGACATCA	0.356
AACTGGAA	0.0471
AATTACGC	0.073
TTAAGCAA	0.0545
CATTGCAA	-0.0643
GCATAAGA	0.0468
CACGTAAG	0.288
ACAATTAT	0.205
CTAGCTAA	0.0272
GCTTACGA	0.414
GTAAGCCA	0.264
AATTCCAA	0.0946
ATTAACAC	0.271
ATAGATTA	0.302
ATTATCCG	0.289
CTGACATA	0.153

Sequence	PBM E-score
ATAACGCC	0.0372
ACTAAAGA	-0.0785
ACTGGAGC	-0.253
CGCCATCA	-0.202
ATTGGTGC	0.134
ACAATAAT	0.267
ATCGCCCA	-0.11
AACACTGT	-0.0444
GAATGATA	0.291
AACGCACT	-0.037
AAACAGCA	0.0422
CATCTCAA	0.0545
GATGGTAC	0.0499
CCTTCTGC	-0.126
GCAAGCAA	0.00274
CACGAGAC	-0.11
ATAACTAA	0.141
CCTGGTAC	-0.1
ATACGTAG	0.116
GTTATTCA	0.143
CAAGACGA	-0.0306
AAGTCAAC	0.0456
GCGCGCGA	0.104
GCACTTAC	0.112
ATACTCAG	0.258

Sequence	PBM E-score
CCAGCGCA	-0.132
AAGACCAC	-0.205
GCATTAAA	0.0586
AAGCTTAA	0.164
CGTGCTGA	0.0279
GACCGCCC	-0.161
CAAGCGCC	-0.291
AGTGAACT	0.035
CTAACGAA	-0.0791
GTATATTA	0.219
AACCTGAC	0.131
ATATCGAT	0.265
ATTAGATG	0.239
CATACATA	0.213
GTAATAAA	0.2
CATGGTAA	0.0768
ACCGCGAC	-0.104
AATGATAG	0.272
ATTATATC	0.197
GATTTCGA	0.11
ATTACTAC	0.145
